According to PubChem BioAssay AID449762 (Southern Research Specialized Biocontainment Screening …, 2010):
Hit rate of the full screen: of about 330,000 compounds, about 1,900 (0.58%) were called active. Another 4% or so got no clear call; they are omitted. Only a sample is shown. Entries with a potency or affinity are not part of this list. Values without a mark were called inactive. Rule as the data show it: inconclusive = inhibition above about 70% without an active follow-up result; inactive = below that.

Assay: M. tuberculosis growth inhibition, HTS (AID 449762);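 also: bacterial growth assessed after seven days of incubation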
Conditions: M. tuberculosis H37Rv growth inhibition, 7H9 media; at 25 µM; hits give high values
Work on `CCCCn1c(C)c(C(=O)O)c2cc(OC)c3ccccc3c21` yielded an inhibition of 17.8%. Work on `COc1cc(C(=O)NCCc2cn3ccc(C)cc3n2)cc(OC)c1OC` yielded an inhibition of -5.75%. Molecule `CN=c1scc(-c2cccs2)n1/N=C/c1ccccc1O` has an inhibition of -8.02%. `CN=c1scc(-c2ccccc2F)n1/N=C/c1ccc[nH]1` gave an inhibition of 67.8%. With `C[C@H](CO)N1C[C@H](C)[C@@H](CN(C)Cc2ccc(C(=O)O)cc2)Oc2c(NS(=O)(=O)c3ccc(F)cc3)cccc2C1=O` the inhibition was -2.1%. With `O=C(NCc1nnc(SCC(=O)N2CCOCC2)o1)c1c(F)cccc1Cl` the inhibition was -6.01%. Molecule `COc1cccc(OCC(=O)N(C)Cc2nc(-c3cccc(C)c3)no2)c1` has an inhibition of 1.4%. In the case of `COc1ccc(O)c(C(=O)c2cnn(C(=O)c3cccc(S(=O)(=O)N4CCOCC4)c3)c2)c1`, the inhibition is reported as -2.2%. In the case of `CCN(CC(=O)NCc1cccs1)C(=O)c1ccc(C)o1`, the inhibition is reported as 2.46%. `CCN(CC(=O)NCc1cccs1)C(=O)c1ccc(-c2ccc(F)cc2)o1` showed an inhibition of -1.53%. `CCOc1ccc(S(=O)(=O)N2CCN(C(=O)CN3C(=O)NC4(CCCC4)C3=O)CC2)cc1` showed an inhibition of -3.03%. `Cc1oc(C(=O)Nc2ccc(C(=O)O)cc2)cc1COc1ccccc1` showed an inhibition of -2.76%. Molecule `Cc1ccc(OCc2cc(C(=O)Nc3ccccc3)oc2C)cc1` has an inhibition of 0.92%. With `COc1ccc(CCNC(=O)c2cc(C(C)C)on2)cc1OC` the inhibition was -0.84%. Work on `Cc1cccc2c1NC(=O)/C2=C\C(=O)c1cccs1` yielded an inhibition of -9.89%. `CCc1ccc2c(c1)C(O)(CC(=O)c1cccs1)C(=O)N2` (stereo not drawn) showed an inhibition of 10.1%. `N#Cc1c(-c2ccccc2)c(-c2ccccc2)nn(CC(=O)NNC(=O)Nc2ccccc2)c1=O` showed an inhibition of -9.35%. For `N#Cc1c(-c2ccccc2)c(-c2ccccc2)nn(CC(=O)NNC(=O)Nc2ccc(Cl)cc2)c1=O`, the inhibition was 3.84%. Work on `COc1ccc(NC(=O)C23CC4CC(CC(Cl)(C4)C2)C3)cc1S(=O)(=O)N1CCOCC1` yielded an inhibition of 1.2%. With `COC(=O)Cc1ccc(NC(=O)c2ccc3c(c2)C(=O)N(Cc2ccco2)C3=O)cc1` the inhibition was -5.45%. For `CCOC(=O)c1c(NC(=O)CC2SC(N)=NC2=O)sc(C)c1C` (stereo not drawn), the inhibition was 0.41%. Molecule `O=S(=O)(NCCN1CCCC1)c1ccc(Br)cc1` has an inhibition of 0.37%. In the case of `CN1CCN(Cc2nc3ccccc3c(=O)n2Cc2nc(-c3ccc([N+](=O)[O-])cc3)cs2)CC1`, the inhibition is reported as 3.59%. `CCOc1ccc(-c2csc(Cn3c(CN4CCN(C)CC4)nc4ccccc4c3=O)n2)cc1` gave an inhibition of 8.95%. `CCCCN(C(=O)c1ccc(C#N)cc1)c1c(N)n(CCC)c(=O)[nH]c1=O` showed an inhibition of -1.21%. In the case of `O=C(CN1CCCCC1)NC(=O)NC1CCCCC1`, the inhibition is reported as -4.76%. `COc1cc(O)cc2occ(-c3ccc(O)cc3)c(=O)c12` showed an inhibition of -14.1%. With `Cc1nnc(SCC(=O)NC2CCCCC2)n1N` the inhibition was 3.31%. For `Cc1ccc(NC(=O)C(C)Sc2nc(-c3ccccc3)cc(=O)[nH]2)cc1` (stereo not drawn), the inhibition was 14%. Work on `C=CCn1c(N)cc(=O)nc1SC(C)C(=O)Nc1ccc(C(=O)OCC)cc1` (stereo not drawn) yielded an inhibition of 6.39%. In the case of `CCc1ccccc1NC(=O)C1CCCN(c2nn3c(=O)cc(C)nc3s2)C1` (stereo not drawn), the inhibition is reported as -6.18%. Molecule `O=C(COC(=O)c1cc(S(=O)(=O)N2CCOCC2)ccc1F)c1ccccc1` has an inhibition of 0.68%. For `O=C(Nc1cccc(NC(=O)c2cc([N+](=O)[O-])ccc2Cl)n1)c1cc([N+](=O)[O-])ccc1Cl`, the inhibition was 10.1%. Molecule `CCc1cccc(NC(=O)C2CCN(c3ncnc4sc(C)c(C)c34)CC2)c1` has an inhibition of 22.6%. `Cc1sc2ncnc(N3CCC(C(=O)Nc4ccc(C#N)cc4)CC3)c2c1C` showed an inhibition of 7.85%. For `COc1cc(-c2noc(C)c2C(=O)NCc2ccc(C)o2)cc(OC)c1OC`, the inhibition was 3.84%. In the case of `CC(=O)c1c(C)[nH]c(C(=O)OCC(=O)NCc2cccs2)c1C`, the inhibition is reported as 7.06%. In the case of `CC(C)Nc1nc(NC(C)C)nc(N(C)C#N)n1`, the inhibition is reported as 0.57%. In the case of `CC(C)Nc1nc(NC(C)C)nc(N(C)C(N)=O)n1`, the inhibition is reported as 1.68%. In the case of `C=CC[C@H](CC(=O)OC(C)(C)C)C(=O)OC[C@H]1CCCN1C(=O)[C@@H](CC=C)CC(=O)N(CCO)Cc1ccccc1`, the inhibition is reported as -3.24%. `C[C@@H](NC(=O)c1[nH]cnc1C(=O)Nc1cccc(Cl)c1)c1ccccc1` showed an inhibition of 56.8%. For `C[C@H](NC(=O)c1[nH]cnc1C(=O)Nc1cccc(Cl)c1)c1ccccc1`, the inhibition was 48.7%. Work on `O=C(CN(Cc1ccccc1)C(=O)CNS(=O)(=O)c1ccc(F)cc1)NCC1CCCO1` (stereo not drawn) yielded an inhibition of -5.05%. `Cc1nn(C)c(C)c1/C=C/C(=O)c1ccccc1` gave an inhibition of 7.75%. Work on `Cc1nn(-c2ccccc2)c(Cl)c1/C=N/NC(N)=O` yielded an inhibition of -5.57%. In the case of `O=C(c1cccc(C(F)(F)F)c1)c1c[nH]c(C(=O)NCCCN2CCOCC2)c1`, the inhibition is reported as 2.14%. `O=C(Nc1ccc2[nH]ncc2c1)c1ccccc1Cl` showed an inhibition of -3.21%. Work on `Cc1cc(S(=O)(=O)Nc2ccc3cn[nH]c3c2)c(C)cc1Cl` yielded an inhibition of -3.66%. For `O=Cc1cc(Br)c(OC(=O)N2CCOCC2)c(Br)c1`, the inhibition was 5.26%. `Cc1ccc(-c2nn(-c3ccccc3)cc2CO)cc1` showed an inhibition of 4.76%. For `OCc1cn(-c2ccccc2)nc1-c1ccc(-c2nn(-c3ccccc3)cc2CO)cc1`, the inhibition was 0.63%. `CC(C)[C@]1(c2ccc(Cl)cc2)ON(c2ccccc2C(F)(F)F)C1=O` gave an inhibition of 1.98%. Molecule `O=C(CCc1nc2ccccc2c(=O)[nH]1)Nc1nnc(SCc2ccc(Cl)cc2)s1` has an inhibition of -0.53%. For `Cn1ccnc1SCC(=O)NCC(=O)Nc1ccc(F)c(F)c1F`, the inhibition was 1.26%. In the case of `c1ccc(CN2CCC(Nc3nc(-c4cccnc4)nc4ccccc34)CC2)cc1`, the inhibition is reported as 10.5%. `c1ccc(-c2nc(NC3CCCC3)c3ccccc3n2)cc1` gave an inhibition of 11.8%. Molecule `O=C(Nc1ccncc1)c1ccc(Cl)c(Cl)c1` has an inhibition of 4.84%. `O=C(Nc1ccc(Cl)c(Cl)c1)c1ccc(Cl)c(Cl)c1` gave an inhibition of 1.7%.
